G9a inh – qHTS Assay for Inhibitors of Histone Lysine Methyltransferase G9a | Histone-lysine N-methyltransferase EHMT2 (Homo sapiens), Q96KQ7 | G9a H3K9 monomethylation, AlphaScreen, 2 h | Potency, µM (series often up to 102 µM), most hits filed as inhibitors | 350,000 compounds, 8.8% hits | AID 504332, 2011; also: nearly all actives have a fitted effect of over 75% in size
Target sequence (Q96KQ7 913-1193 limits assumed): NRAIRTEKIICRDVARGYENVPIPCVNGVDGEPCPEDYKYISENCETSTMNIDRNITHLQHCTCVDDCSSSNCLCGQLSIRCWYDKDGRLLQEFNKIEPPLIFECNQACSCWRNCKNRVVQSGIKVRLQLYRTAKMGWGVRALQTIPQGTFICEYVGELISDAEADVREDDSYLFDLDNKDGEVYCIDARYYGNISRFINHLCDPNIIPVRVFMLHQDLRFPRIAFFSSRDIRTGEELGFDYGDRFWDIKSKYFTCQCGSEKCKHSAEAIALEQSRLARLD
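Methyltransferase reactions run at room temperature for 2 h (20 nM enzyme, 500 nM biotin-H3K9 peptide, 20 uM SAM) after a 15 min compound preincubation; product detected by AlphaScreen beads and anti-H3K9me1 antibody.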
PLK1 PBD inh – qHTS for Inhibitors of PLK1-PDB (polo-like kinase 1 - polo-box domain): Primary Screen. Potency, µM, usual class: inhibitors. Plk1 PBD binding of FITC phosphopeptide, fluorescence polarization. Serine/threonine-protein kinase PLK1 (Homo sapiens), P53350. AID 720504, 2013. 360,000 compounds, 2.8% hits; also: series mostly up to about 57 µM; nearly all actives have a fitted effect of over 65% in size
BAZ2B inh – qHTS Assay for Inhibitors of BAZ2B. Bromodomain adjacent to zinc finger domain protein 2B (Homo sapiens), Q9UIF8. AlphaScreen BAZ2B-H3K14Ac peptide displacement. Potency, µM (series often up to 114 µM), usual class: inhibitors. 360,000 compounds, 4.4% hits. AID 504333, 2011; also: nearly all actives have a fitted effect of over 60% in size
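Protein-peptide AlphaScreen: BAZ2B 50 nM, b-H3K14Ac 50 nM, 1x PBS pH 7.4 + 0.01% Tween-20. Preincubation 30 min RT; cpd 30 min RT (top 110 uM); beads 20 min RT, light-protected.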
12-LOX inh – Primary qHTS assay for inhibitors of human arachidonate 12S-lipoxygenase (ALOX12): Round 2; AID 1671190, 2021; Potency, µM (titrated, usually from 108 µM), actives largely listed as inhibitors; 580,000 compounds, 1.1% hits; Polyunsaturated fatty acid lipoxygenase ALOX12 (Homo sapiens), P18054; purified 12hLO, xylenol orange hydroperoxide absorbance
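Purified human 12hLO at 150 nM in 25 mM Hepes, 0.01% Triton X-100, pH 7.0, preincubated 15 min at room temperature with compound. Reaction started with 40 uM arachidonic acid, 30 min at room temperature. Hydroperoxide measured by Fe-xylenol orange, 573/405 nm absorbance ratio.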
HP1b binding inh – HTS for Inhibitors of HP1-beta Chromodomain Interactions with Methylated Histone Tails; Chromobox protein homolog 1 (Homo sapiens), P83916; AlphaScreen HP1-beta / biotin-H3K9me3 peptide binding; Potency, µM (doses to about 114 µM), most hits filed as inhibitors; 390,000 compounds, 0.56% hits; AID 540317, 2011; also: nearly all actives have a fitted effect of over 70% in size
Target sequence (P83916 whole entry, looked up): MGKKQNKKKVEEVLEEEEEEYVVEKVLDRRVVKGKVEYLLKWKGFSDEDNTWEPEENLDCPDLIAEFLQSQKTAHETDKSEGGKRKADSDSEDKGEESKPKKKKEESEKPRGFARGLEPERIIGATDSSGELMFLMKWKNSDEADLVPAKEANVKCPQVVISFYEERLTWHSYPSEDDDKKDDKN
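AlphaScreen: HP1-beta (50 nM) preformed 30 min with biotin-H3(1-18)K9me3 peptide (50 nM) in PBS pH 7.4, 0.01% Tween-20. Compound added for 30 min at RT, then streptavidin donor/nickel chelate acceptor beads (10 ug/mL) for 30 min.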
JMJD2A Tudor inh – qHTS Assay for Inhibitors of JMJD2A-Tudor Domain; Lysine-specific demethylase 4A (Homo sapiens), O75164; AlphaScreen JMJD2A-Tudor / H3K4me3 peptide binding; Potency, µM (titrated, usually from 114 µM), most hits filed as inhibitors; 390,000 compounds, 4.4% hits; also: nearly all actives have a fitted effect of over 50% in size
Numbers stand for hits; . = inactive; ? = inconclusive; / = not tested or not shown; ! = repeats disagree; [ ] = dose if it differs, or a comment. Only some compounds are listed: those with a hit (about 9% of all), similar ones and a draw of the others. Calls follow the shape of the dose curve; as a rule, active = well fitted curve in the direction sought with a large enough effect; inconclusive = small, poorly fitted or top-dose-only effect, or another doubt; inactive = no such curve, though single readings can be large; an effect the other way counts as inactive or inconclusive.

SMILES | G9a inh | PLK1 PBD inh | BAZ2B inh | 12-LOX inh | HP1b binding inh | JMJD2A Tudor inh
Cc1ccc(CCNC(=O)c2ccc3[nH]c(C)c(C)c3c2)cc1 | ? | / | ? | . | . | ?
CC1=Nn2c(nnc2-c2cc(-c3ccccc3)n[nH]2)SC1 | 14.1µM | . | . | . | . | .
CCOc1cc(C2C(C(=O)c3ccco3)=C(O)C(=O)N2CCc2ccccc2)ccc1O (configuration not stated) | ? | . | ? | . | . | ?
CC(C)c1ccc(NC(=O)CCc2ccccc2)cc1 | / | . | . | . | . | .
CCOc1ccccc1NC(=O)c1cc2ccccc2oc1=O | / | . | . | ? | . | .
CC(C(=O)N1CCCCC1)N(C)CC(=O)Nc1ccc(F)c(F)c1F (configuration not stated) | / | . | / | . | / | /
CC(=O)c1c(C)[nH]c(C(=O)NCc2ccccc2)c1C | . | . | . | . | . | .
CCCCNC(=O)CC(C(=O)N1CCc2ccccc21)n1ccnc1 (configuration not stated) | .[12.7 µM] | . | . | . | . | .
Cc1nc2ccc(S(=O)(=O)Nc3cccc(-c4nc5cccnc5s4)c3C)cc2s1 | 50.1µM | . | . | . | . | .
C(=N\Nc1nc2ccccc2s1)/c1cccs1 | . | . | ? | ? | . | .
COC(=O)c1ccc(NC(=O)CN2CCN(c3ccccc3C)CC2)cc1 | . | . | . | . | . | .
C[C@H](Nc1ccc(C(F)(F)F)cc1[N+](=O)[O-])C(=O)O | 56µM | . | . | . | . | .
Cc1ccc(OCCCCCCN2CCNCC2)cc1 | / | . | / | ? | . | .
CCOCc1nnc(NS(=O)(=O)c2ccc(Cl)cc2)s1 | / | / | / | . | / | /
CC1CC(C)(C)NC(=S)N1CC(=O)NCc1ccc(Cl)cc1 (configuration not stated) | 28µM | . | . | ? | . | .
CCCc1nnc(NC(=O)CN2CCN(C)CC2)s1 | ? | . | 79µM | ? | . | .
NS(=O)(=O)c1ccc(NS(=O)(=O)c2ccc(C3CNC(=O)C3)cc2)cc1 (configuration not stated) | . | 30µM | . | . | . | 50µM
CCOc1cc(C2CC(=O)NC3=C2C(=O)C(C(=O)OC)C(C)C3)cc(Br)c1O (configuration not stated) | 45µM | . | . | . | . | .
COc1ccccc1N1CCN(C(=O)c2noc(C)c2[N+](=O)[O-])CC1 | 56µM | . | . | . | . | .
Cc1ccc(OCCN2C(=O)S/C(=C\c3ccc(C)o3)C2=O)cc1 | 31.6µM | . | ? | ? | . | .
NC(=O)CC(NC(=O)c1cccc(Br)c1)c1ccc(N2CCC(N3CCCCC3)CC2)c([N+](=O)[O-])c1 (configuration not stated) | 45µM | . | . | . | . | .
O=C1c2cccc3c(N4CCOCC4)c([N+](=O)[O-])cc(c23)C(=O)N1c1cccc2ccccc12 | 11µM | . | ? | . | . | ?
CCCCN1C(=S)SC(C)(C)C1/[N+]([O-])=C/c1cccnc1 (configuration not stated) | .[0.501 µM] | . | . | . | . | .
CCCCn1c(N)c(N(CCOC)C(=O)c2cc(-c3ccc(C)cc3)nc3ccccc23)c(=O)[nH]c1=O | .[0.501 µM] | . | . | . | . | .
CCOC(=O)c1ccc(NS(=O)(=O)c2cc3c(cc2C)NC(=O)CO3)cc1 | 50.1µM | 29.9µM | . | ? | . | ?
SMILES | G9a inh | PLK1 PBD inh | BAZ2B inh | 12-LOX inh | HP1b binding inh | JMJD2A Tudor inh
COc1ccc(-c2cnc([C@@H]3COCCN3Cc3ccccc3O)[nH]2)cc1 | / | / | / | . | / | /
NS(=O)(=O)c1ccc(N/N=C2/CCCCC2C2CCCCC2)c([N+](=O)[O-])c1 (configuration not stated) | ? | . | 10µM | . | 32µM | 28µM
Cc1ccc(S(=O)(=O)Nc2ccc(SC(F)F)cc2)c(C)c1 | . | . | . | 16µM | . | .
O=C(CCCCCN1C(=O)CCC1=O)Nc1ncn[nH]1 | .[12.7 µM] | . | 50µM | . | . | 50µM
Cc1cc(C)n(-c2ccc(Cl)c(C(=O)Nc3cc(C(F)(F)F)ccc3Cl)n2)n1 | . | . | . | . | . | .
Cc1ccc(S(=O)(=O)CCSc2cccc(C(=O)Nc3ccccc3C(=O)O)c2)cc1 | ? | 1.7µM | . | . | . | .
O=C(c1ccc(S(=O)(=O)Cc2cc(F)ccc2F)c([N+](=O)[O-])c1)N1CCOCC1 | / | 27µM | / | . | / | /
CCn1cc(/C=C(\NC(=O)c2ccc(OC)cc2)C(=O)N2CCN(C)CC2)c2ccccc21 | .[12.7 µM] | . | . | ? | . | .
COc1ccccc1Nc1c2c(nc3ccc(NC(=O)c4ccc(N(C)C)cc4)cc13)CCCC2 | 7.9µM | / | 4µM | . | . | 16µM
O=C(NC(=S)NCCC1=CCCCC1)c1ccco1 | . | . | . | 44.7µM | . | .
O=C(NCCc1ccccc1)C(=O)Nc1nccs1 | ? | . | . | . | . | .
O=C(CCNC(=O)c1ccc(Cl)cc1)Nc1ncccc1O | . | . | 79µM | . | . | .
COc1cc(O)c(C(CCN2CCCC(C)C2)c2ccc(N(C)C)cc2)c(OC)c1 (configuration not stated) | ? | . | 40µM | . | ? | 25µM
CCc1c(C)[nH]n(-c2ccc(Oc3ccccc3)c(S(=O)(=O)O)c2)c1=O | ? | 13.4µM | / | / | . | 56.2µM
CC(C)Cn1c(C(C)C)nc([N+](=O)[O-])c1S(=O)(=O)c1ccc(F)cc1 | .[12.7 µM] | ? | . | . | . | .
O=C(COc1ccc(F)cc1)N1CCC2(CC1)N=C(c1ccccc1)NC2=O | / | / | / | . | / | /
CCc1cc(C(=O)N2CCc3c([nH]c4ccccc34)C2c2ccc(OC)cc2F)no1 (configuration not stated) | . | 23.8µM | . | ? | ? | .[11.4 µM]
O=C(Oc1ccc(/C=N/Nc2ccccc2)cc1)c1ccccc1 | .[0.0925 µM] | . | . | ? | . | .
O=C(CCNC(=O)c1ccc([N+](=O)[O-])cc1)Nc1ccc(F)cc1 | . | . | . | . | . | .
CCOC(=O)CNCCC(=O)c1ccc(Br)cc1 | 7.1µM | 12µM | ? | 28µM | . | ?
CC1Nc2nc(N(C)C)[nH]c(=O)c2NC1C (configuration not stated) | 3.16µM | ? | ? | . | . | 28.2µM
Cc1cc(CN(C)C(=O)c2ccc(OC3CCN(Cc4ccccn4)CC3)cc2)on1 | 50µM | . | . | . | . | .
COc1ccc(-c2cc(=O)oc3cc(OC(C)C(=O)NC(Cc4c[nH]c5ccc(O)cc45)C(=O)O)ccc23)cc1 (configuration not stated) | 50µM | . | 50µM | . | . | .
Cc1ccc(NC(=O)COC(=O)Cc2cccs2)cc1S(=O)(=O)N1CCOCC1 | .[12.7 µM] | . | . | . | . | .
NNc1ncnc2sc3c(c12)CCC3 | . | . | 18µM | ? | . | 22µM
CN(C)CCCn1c(-c2ccc(COc3ccc(Br)cc3)o2)n[nH]c1=S | / | / | / | 14.1µM | / | /
O=C(CS(=O)CC(=O)Nc1cnc2ccccc2c1)Nc1ccc(Cl)cc1 (configuration not stated) | . | . | . | . | . | .
Cn1c(=O)c2c(nc(CN3CCc4ccccc4C3)n2CCCO)n(C)c1=O | 11µM | . | . | ? | . | .

Source: PubChem
